The target of one assay is Albumin (Bos taurus) (UniProt P02769). Kind of assay: bovine serum albumin binders on microarray, profiling panel, artefact control for SMM control protein annotation, biochemical, small-molecule microarray, Alexa647 label, 635/667 nm fluorescence (AID 1118).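 Also: score merges 667 nm emission intensity and signal-to-noise per printed compound spot.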 Particulars: BSA-A647 binding, fluorescence 635 nm, higher = more signal.
The nature of assay [1]: small-molecule microarray binders of probe aXIP, primary screen, biochemical, NeuroSMM set, 635/667 nm fluorescence (AID 1119).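 Also: probe is the protein aXip251-270 applied at 1 µg/mL to compound-printed slides; binding of probe to printed compounds measured as 667 nm fluorescence plus signal to noise.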 As to conditions: higher = more signal, called active from +8 up or from −8 down.
Assay [2] is described as follows: small-molecule binders of probe aNOTCH3, primary screen, biochemical, small-molecule microarray, 635/667 nm fluorescence (AID 1120).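 Also: probe is a biotin-tagged antibody raised against NOTCH3 rather than NOTCH3 protein; score merges spot fluorescence near 667 nm with spot signal to noise.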 Particulars: higher = more signal.
Assay [3] can be described thus: small-molecule binders of probe aNOTCH2, primary screen, biochemical, small-molecule microarray, 635/667 nm fluorescence (AID 1121).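 Also: score merges feature fluorescence read at 667 nm with its signal to noise.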 Particulars: higher = more signal.
Assay [4] addresses Carbonic anhydrase 2 (Homo sapiens) (UniProt P00918). Kind of assay: CAII small-molecule binders, profiling panel, biochemical, small-molecule microarray, Alexa647-labelled CAII (AID 1122). As to conditions: CAII-A647 binding fluorescence, higher = more signal.
Assay [5] can be described thus: COS7 lysate on small-molecule microarray, probe aHis, 635 nm (AID 1123).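 Also: z-score combines 667nm fluorescence intensity with signal-to-noise per printed compound spot.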 Particulars: COS7 cell lysate, fluorescence, higher = more signal.
Assay [6] can be described thus: compound binding in COS7 lysate, probe aLAP1, primary screen, cell lysate, small-molecule microarray (AID 1124).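 Also: lysate comes from COS7 cells expressing LAP1 and is applied at 0.3 µg/mL; score merges spot fluorescence near 667 nm with signal-to-noise over triplicate slides.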 As to conditions: probe aLAP1, fluorescence, higher = more signal.
For a further assay, the system named is Sam68 (KHDRBS1). Kind of assay: Sam68 small-molecule binders, primary screen, biochemical, small-molecule microarray, 635 nm fluorescence (AID 1125).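 Also: score merges 667 nm channel intensity with signal to noise over triplicate slides.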 Particulars: small-molecule microarray binding, higher = more signal.
The test system of assay [7] is Chordin-like protein 2 (CHRDL2). Kind of assay: CHRDL2 small-molecule binders, primary screen, biochemical, small-molecule microarray, 635 nm fluorescence (AID 1126).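 Also: printed compound slides probed with Chrdl2 protein at 4 µg/mL for 1 h at 4 C; score merges 667 nm emission intensity with signal to noise over three replicate slides.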 Particulars: small-molecule microarray binding, fluorescence 635 nm; higher = more signal.
In assay [8] the target is Concanavalin-A (Canavalia ensiformis) (UniProt P02866). Kind of assay: ConA small-molecule binders, primary screen, artefact control for SMM control protein annotation, biochemical, small-molecule microarray, Alexa647 label, 635 nm (AID 1127).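 Also: z combines 667 nm emission intensity with signal-to-noise across three replicate slides.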 As to conditions: ConA-A647 binding fluorescence, higher = more signal.
Concanavalin-A (Canavalia ensiformis), sequence (P02866 whole entry, looked up): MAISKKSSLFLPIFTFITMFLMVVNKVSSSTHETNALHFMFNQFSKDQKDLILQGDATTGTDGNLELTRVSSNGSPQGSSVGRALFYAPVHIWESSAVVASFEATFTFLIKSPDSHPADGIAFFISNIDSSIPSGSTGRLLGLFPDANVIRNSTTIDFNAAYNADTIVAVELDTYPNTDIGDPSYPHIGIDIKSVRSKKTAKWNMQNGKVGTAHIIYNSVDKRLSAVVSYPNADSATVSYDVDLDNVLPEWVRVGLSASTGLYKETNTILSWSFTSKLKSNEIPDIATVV
Assay [9] in a line: anti-His antibody binders, primary screen, artefact control for SMM control protein annotation, biochemical, small-molecule microarray, 635 nm fluorescence (AID 1128).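 Also: score merges feature fluorescence with signal-to-noise for each printed compound spot.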 Particulars: anti-His Alexa647 antibody binding, higher = more signal.
The subject of assay [10] is Human papillomavirus type 1a E7 protein (residues 1-88). Kind of assay: HPV1a E7 small-molecule binders, primary screen, biochemical, small-molecule microarray, residues 1-88, 635 nm (AID 1129). As to conditions: small-molecule microarray binding, fluorescence 635 nm; higher = more signal.
Assay [11] has as its target Focal adhesion kinase 1 (Homo sapiens) (UniProt Q05397). Kind of assay: small-molecule microarray binders of FAK, primary screen, biochemical, 635/667 nm fluorescence, BSA, DTT (AID 1130).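 Also: composite of spot emission at 667 nm and signal to noise over triplicate slides.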 As to conditions: PTK2 binding, 635 nm fluorescence, higher = more signal.
For assay [12], the system named is Fibrinogen (Alexa647-labelled). Kind of assay: fibrinogen binders on compound microarrays, profiling panel, artefact control for SMM control-protein annotation, biochemical, small-molecule microarray, 635/667 nm fluorescence (AID 1131).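 Also: z-score merges 667 nm fluorescence with per-spot signal-to-noise over triplicate slides.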 Particulars: fibrinogen-A647 binding fluorescence, higher = more signal.
For assay [13], the target named is Follistatin (Homo sapiens) (UniProt P19883). Kind of assay: follistatin binders on small-molecule microarrays, primary screen, biochemical, small-molecule microarray, 635/667 nm fluorescence (AID 1132). As to conditions: FST binding, 635 nm fluorescence, higher = more signal.
Follistatin (Homo sapiens), sequence (P19883 whole entry, looked up): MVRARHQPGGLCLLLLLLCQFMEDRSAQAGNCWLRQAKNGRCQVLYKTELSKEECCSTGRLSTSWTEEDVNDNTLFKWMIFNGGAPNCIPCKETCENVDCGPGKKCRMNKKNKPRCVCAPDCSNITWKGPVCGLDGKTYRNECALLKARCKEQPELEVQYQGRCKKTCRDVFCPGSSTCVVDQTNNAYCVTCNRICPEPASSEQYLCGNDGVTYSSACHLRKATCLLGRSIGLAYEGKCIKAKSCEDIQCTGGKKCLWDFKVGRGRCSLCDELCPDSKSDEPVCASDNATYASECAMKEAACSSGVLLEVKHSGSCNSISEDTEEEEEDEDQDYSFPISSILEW
Assay [14] concerns the target Fibroblast growth factor 2 (Homo sapiens) (UniProt P09038). As to the kind of experiment: FGF2 binders on small-molecule microarrays, primary screen, biochemical, small-molecule microarray, 635/667 nm fluorescence (AID 1133). Particulars: small-molecule microarray binding, FGF2, fluorescence 635/667; higher = more signal.
The nature of assay [15]: mitochondrial membrane potential change in A549 cells, profiling panel, cell-based, JC-1 fluorescence, basal, 24 h, 100 nL (AID 1138).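 Also: A549 lung adenocarcinoma cells under basal conditions with no added stimulus; test concentration not given here.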 Particulars: higher = more signal.
For another assay, the system named is Lefty1. As to the kind of experiment: Lefty1 binders on small-molecule microarrays, primary screen, biochemical, small-molecule microarray, 635/667 nm fluorescence (AID 1139). Particulars: small-molecule microarray binding, fluorescence 635/667; higher = more signal.
The subject of assay [16] is wheat germ agglutinin (Triticum aestivum), Alexa647-labelled. As to the kind of experiment: wheat germ agglutinin binders on compound microarrays, profiling panel, artefact control for SMM control-protein annotation, biochemical, small-molecule microarray, 635/667 nm fluorescence (AID 1140).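 Also: score merges 667 nm feature emission with signal to noise over triplicate slides.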 Particulars: WGA-A647 binding, 635 nm fluorescence, higher = more signal.
The target in assay [17] is Luciferin 4-monooxygenase (Photinus pyralis) (UniProt P08659). Kind of assay: firefly luciferase enzyme inhibitors, primary screen, biochemical, luminescence, purified enzyme, 2006 set (AID 1141).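 Also: cell-free assay with purified firefly luciferase at 100 ng per well in PBS; test concentration not given here.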 Particulars: SteadyGlo luminescence, 30 min, higher = more signal, called active from +8 up or from −8 down.
Luciferin 4-monooxygenase (Photinus pyralis), sequence (P08659 whole entry, looked up): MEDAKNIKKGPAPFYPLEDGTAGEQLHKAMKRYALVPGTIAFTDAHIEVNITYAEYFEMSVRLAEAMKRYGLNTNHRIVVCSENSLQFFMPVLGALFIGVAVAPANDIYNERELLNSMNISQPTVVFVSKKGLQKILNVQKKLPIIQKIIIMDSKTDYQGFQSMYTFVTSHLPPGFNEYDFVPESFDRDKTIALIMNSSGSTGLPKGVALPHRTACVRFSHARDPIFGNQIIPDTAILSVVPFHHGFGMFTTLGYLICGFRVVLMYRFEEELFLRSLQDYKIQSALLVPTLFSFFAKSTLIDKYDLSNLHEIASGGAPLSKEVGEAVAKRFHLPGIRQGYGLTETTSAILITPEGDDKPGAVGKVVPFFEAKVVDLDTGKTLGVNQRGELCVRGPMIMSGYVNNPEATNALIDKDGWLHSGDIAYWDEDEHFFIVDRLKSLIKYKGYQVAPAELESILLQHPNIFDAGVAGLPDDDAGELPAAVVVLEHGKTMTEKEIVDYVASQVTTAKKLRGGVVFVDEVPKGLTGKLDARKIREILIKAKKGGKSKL

Calls of active or inactive are those of the source.

Albumin (Bos taurus), sequence (P02769 whole entry, looked up): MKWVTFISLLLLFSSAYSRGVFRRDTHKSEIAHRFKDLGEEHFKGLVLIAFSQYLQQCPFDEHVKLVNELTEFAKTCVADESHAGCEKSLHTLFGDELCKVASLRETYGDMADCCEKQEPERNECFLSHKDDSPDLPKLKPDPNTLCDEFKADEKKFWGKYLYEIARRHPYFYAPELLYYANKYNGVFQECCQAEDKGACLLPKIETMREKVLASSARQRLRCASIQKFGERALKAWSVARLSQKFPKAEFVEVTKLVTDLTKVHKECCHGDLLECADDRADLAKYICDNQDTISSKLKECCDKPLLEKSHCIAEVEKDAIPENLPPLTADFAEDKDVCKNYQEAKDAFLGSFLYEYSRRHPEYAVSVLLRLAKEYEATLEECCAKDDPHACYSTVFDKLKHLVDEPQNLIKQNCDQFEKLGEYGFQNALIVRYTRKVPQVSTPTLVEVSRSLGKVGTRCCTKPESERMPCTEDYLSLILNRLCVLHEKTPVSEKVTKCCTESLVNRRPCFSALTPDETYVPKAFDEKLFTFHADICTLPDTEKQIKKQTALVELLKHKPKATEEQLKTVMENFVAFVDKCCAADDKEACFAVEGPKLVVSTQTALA
Fibroblast growth factor 2 (Homo sapiens), sequence (P09038 whole entry, looked up): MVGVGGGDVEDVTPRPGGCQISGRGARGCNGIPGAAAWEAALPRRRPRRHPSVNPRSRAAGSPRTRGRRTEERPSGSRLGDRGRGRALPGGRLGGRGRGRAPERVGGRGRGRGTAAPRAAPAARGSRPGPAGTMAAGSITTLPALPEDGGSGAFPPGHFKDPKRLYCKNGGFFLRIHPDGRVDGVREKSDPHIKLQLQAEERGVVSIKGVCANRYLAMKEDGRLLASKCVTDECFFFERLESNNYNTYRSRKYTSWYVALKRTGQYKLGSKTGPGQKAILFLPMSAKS
Focal adhesion kinase 1 (Homo sapiens), sequence (Q05397 whole entry, looked up): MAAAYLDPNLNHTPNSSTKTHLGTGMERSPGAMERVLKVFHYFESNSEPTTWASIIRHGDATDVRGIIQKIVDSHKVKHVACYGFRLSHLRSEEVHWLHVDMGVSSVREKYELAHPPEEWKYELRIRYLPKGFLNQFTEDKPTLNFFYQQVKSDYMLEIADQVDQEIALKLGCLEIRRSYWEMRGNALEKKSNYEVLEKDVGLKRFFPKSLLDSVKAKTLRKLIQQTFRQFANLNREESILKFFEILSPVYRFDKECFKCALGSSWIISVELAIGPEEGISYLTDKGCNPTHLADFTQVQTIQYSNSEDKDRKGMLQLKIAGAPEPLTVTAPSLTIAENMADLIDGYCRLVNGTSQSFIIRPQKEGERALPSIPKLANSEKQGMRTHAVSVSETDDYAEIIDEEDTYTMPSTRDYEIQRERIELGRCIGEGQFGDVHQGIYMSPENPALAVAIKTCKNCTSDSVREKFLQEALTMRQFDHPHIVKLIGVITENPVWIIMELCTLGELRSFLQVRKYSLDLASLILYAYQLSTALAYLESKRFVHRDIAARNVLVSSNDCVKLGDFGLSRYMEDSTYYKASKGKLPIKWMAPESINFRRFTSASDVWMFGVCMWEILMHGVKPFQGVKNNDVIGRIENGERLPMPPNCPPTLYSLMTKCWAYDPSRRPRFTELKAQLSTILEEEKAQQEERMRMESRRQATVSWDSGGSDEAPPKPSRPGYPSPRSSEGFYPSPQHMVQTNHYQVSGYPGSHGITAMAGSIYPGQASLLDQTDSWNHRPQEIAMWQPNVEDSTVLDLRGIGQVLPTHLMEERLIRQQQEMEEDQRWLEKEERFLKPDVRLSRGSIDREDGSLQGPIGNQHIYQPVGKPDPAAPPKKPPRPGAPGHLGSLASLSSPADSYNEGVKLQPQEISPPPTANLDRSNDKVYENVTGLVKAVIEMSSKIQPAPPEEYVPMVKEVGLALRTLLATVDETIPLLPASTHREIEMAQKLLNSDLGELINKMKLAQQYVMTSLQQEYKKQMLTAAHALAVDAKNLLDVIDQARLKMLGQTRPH

As for `CCOC(=O)C[C@H]1[C@H](OC(=O)c2ccccc2-c2ccccc2)[C@@H](NC(=O)c2ccc3ccccc3c2)c2cc(OCCCO)ccc2N1C(=O)c1ccc2ccccc2n1`, the composite z-score with Albumin (Bos taurus) is 0.43; in assay [2], 0.172; in assay [3], -0.14; in assay [4] it was 0.124; in assay [5], 0.806; in assay [6], -0.106. Further, the composite z-score is 0.744 in the assay on Sam68 (KHDRBS1); -0.0077 in assay [7]; 0.406 in assay [8]; 0.0868 in assay [9]; 0.635 in [10]; -0.0301 in assay [11]. Besides, the composite z-score is 0.0467 in assay [12]; 0.874 in assay [13]; 0.306 in assay [14]; 0.543 with Lefty1; 0.119 in [16]. For the same compound, the composite Z-score in assay [1] is -0.666 (inactive). For the same compound, the z-score in assay [15] is 0.988; in [17], 0.667 (inactive).

For the compound `O=C1OCCC=C[C@H]2OC34C=CCN(c5ccc6ccccc6c5)C(=O)[C@H]3N(CCCCCO)C(=O)[C@@H]4C12` (stereo not given in full), the composite z-score in the assay with Albumin (Bos taurus) was 0.388; in assay [2], -0.0647; in assay [3], -0.0443; in assay [4], 0.897; in [5], 2.11; in [6], 0.859. The composite z-score is -0.222 with Sam68 (KHDRBS1); 0.254 in assay [7]; -0.119 in [8]; 0.565 in assay [9]; 0.312 in assay [10]; 0.602 in assay [11]. In addition, the composite z-score is 0.737 in assay [12]; -0.626 in assay [13]; -0.329 in assay [14]; -0.332 with Lefty1; 1.28 in assay [16]. Besides, the composite Z-score in [1] is 1.1 (inactive). For the same compound, the figures for the z-score in assay [15] and in assay [17] were 2.3 and -1.1 (inactive), respectively.

`O=C1OCC=C[C@H]2OC34C=CCN(c5ccc(Cl)cc5)C(=O)[C@H]3N(CCCCCCO)C(=O)[C@@H]4[C@@H]12` (stereo not given in full): the composite z-score was -0.95 with Albumin (Bos taurus); -0.226 in [2]; -0.148 in assay [3]; 0.978 in [4]; 0.568 in assay [5]; 0.688 in assay [6]. Further, the composite z-score in the assay with Sam68 (KHDRBS1) is -1.02; in [7], -1.03; in [8] it was -1.59; in [9] it was 1.41; in assay [10], -0.777; in assay [11], -0.209. Besides, the composite z-score was -2.01 in assay [12]; -1.57 in assay [13]; -0.705 in assay [14]; -1.09 with Lefty1; -0.892 in assay [16]. In addition, the composite Z-score in assay [1] is 0.276 (inactive). The z-score is 1.82 in assay [15] and -0.71 (inactive) in assay [17].

As to `C=CC[C@@]1(C(=O)NCC(O)CO)N=C(c2ccc(OCCCO)cc2)O[C@@H]1c1ccccc1N=[N+]=[N-]` (stereo not given in full), the composite z-score was determined as 1.04 in the assay with Albumin (Bos taurus); 0.266 in assay [2]; 0.0007 in assay [3]; 0.778 in assay [4]; 3.7 in [5]; 1.02 in assay [6]. Further, the composite z-score was 0.931 with Sam68 (KHDRBS1); -0.982 in [7]; 0.97 in [8]; 2.92 in assay [9]; 1.12 in assay [10]; -0.121 in [11]. The composite z-score was 0.415 in assay [12]; 0.849 in assay [13]; -0.0851 in [14]; 0.003 with Lefty1; 1.12 in assay [16]. The composite Z-score in assay [1] is 0.338 (inactive). Also, the z-score in assay [15] was -0.921; in assay [17] it was -11.2 (active).

As to `CCCC[C@@H]1C[C@H]1[C@@H](NC(=O)c1ccc(-c2ccccc2)cc1)c1ccc(-c2ccccc2)cc1`, the composite z-score with Albumin (Bos taurus) is -0.0732; in [2], -0.0072; in assay [3], -0.0795; in assay [4], 0.0853; in assay [5], 0.468; in assay [6] it was -0.113. Also, the composite z-score is 0.287 in the assay with Sam68 (KHDRBS1); 1.42 in [7]; -0.142 in assay [8]; 0.0916 in assay [9]; 0.481 in assay [10]; 0.504 in assay [11]. In addition, the composite z-score in assay [12] came out at 0.348; in [13] it was 1.37; in assay [14] it was 0.271; with Lefty1 it was 0.971; in assay [16] it was 0.249. Besides, the composite Z-score in assay [1] is -0.254 (inactive). For the same compound, the z-score in assay [15] is 0.738; in assay [17], 0.779 (inactive).

For the compound `NC(=O)NCC#Cc1ccc2c(c1)[C@]1(C(=O)N2)[C@H](C(=O)NC[C@H](O)c2ccccc2)[C@H]2C(=O)O[C@H](c3ccccc3)[C@H](c3ccccc3)N2[C@@H]1c1ccc(O)cc1`, the composite z-score with Albumin (Bos taurus) was 0.496; in assay [2], 0.51; in [3], 0.159; in [4] it was 0.501; in [5], 2.15; in [6], 0.743. Further, the composite z-score came out at 0.998 in the assay on Sam68 (KHDRBS1); 0.395 in [7]; 1.13 in assay [8]; 0.489 in assay [9]; 1.17 in assay [10]; 0.58 in [11]. The composite z-score in assay [12] came out at 0.673; in [13] it was 1.17; in [14], 1.21; with Lefty1, 0.595; in assay [16], 1.09. In assay [1], the composite Z-score is 0.58 (inactive). For the same compound, the z-score was -2.34 in assay [15] and -0.0138 (inactive) in assay [17].

The values are drawn from PubChem BioAssay.
